Experimental data published in PubChem BioAssay.
Values joined by “and” are separate entries in the source; they are usually repeats but may differ in a detail not shown here. Equal entries are not always repeated.

Columns and labels:
[1] = test system: Botulinum neurotoxin type F light chain protease (Clostridium botulinum); assay: Botulinum neurotoxin type F light chain protease inhibition, multiplex microsphere flow cytometry, validation set (AID 588459); conditions: multiplex microsphere protease substrate cleavage assay, at 10 µM, active compounds read high
[2] = target: Botulinum neurotoxin type A (Clostridium botulinum) (UniProt P0DPI0); assay: BoNT/A light chain protease inhibitors, biochemical, multiplex microsphere flow cytometry, validation set (AID 588460); conditions: at 10 µM, active compounds read high
Sequence of Botulinum neurotoxin type A (Clostridium botulinum) (P0DPI0 whole entry, looked up): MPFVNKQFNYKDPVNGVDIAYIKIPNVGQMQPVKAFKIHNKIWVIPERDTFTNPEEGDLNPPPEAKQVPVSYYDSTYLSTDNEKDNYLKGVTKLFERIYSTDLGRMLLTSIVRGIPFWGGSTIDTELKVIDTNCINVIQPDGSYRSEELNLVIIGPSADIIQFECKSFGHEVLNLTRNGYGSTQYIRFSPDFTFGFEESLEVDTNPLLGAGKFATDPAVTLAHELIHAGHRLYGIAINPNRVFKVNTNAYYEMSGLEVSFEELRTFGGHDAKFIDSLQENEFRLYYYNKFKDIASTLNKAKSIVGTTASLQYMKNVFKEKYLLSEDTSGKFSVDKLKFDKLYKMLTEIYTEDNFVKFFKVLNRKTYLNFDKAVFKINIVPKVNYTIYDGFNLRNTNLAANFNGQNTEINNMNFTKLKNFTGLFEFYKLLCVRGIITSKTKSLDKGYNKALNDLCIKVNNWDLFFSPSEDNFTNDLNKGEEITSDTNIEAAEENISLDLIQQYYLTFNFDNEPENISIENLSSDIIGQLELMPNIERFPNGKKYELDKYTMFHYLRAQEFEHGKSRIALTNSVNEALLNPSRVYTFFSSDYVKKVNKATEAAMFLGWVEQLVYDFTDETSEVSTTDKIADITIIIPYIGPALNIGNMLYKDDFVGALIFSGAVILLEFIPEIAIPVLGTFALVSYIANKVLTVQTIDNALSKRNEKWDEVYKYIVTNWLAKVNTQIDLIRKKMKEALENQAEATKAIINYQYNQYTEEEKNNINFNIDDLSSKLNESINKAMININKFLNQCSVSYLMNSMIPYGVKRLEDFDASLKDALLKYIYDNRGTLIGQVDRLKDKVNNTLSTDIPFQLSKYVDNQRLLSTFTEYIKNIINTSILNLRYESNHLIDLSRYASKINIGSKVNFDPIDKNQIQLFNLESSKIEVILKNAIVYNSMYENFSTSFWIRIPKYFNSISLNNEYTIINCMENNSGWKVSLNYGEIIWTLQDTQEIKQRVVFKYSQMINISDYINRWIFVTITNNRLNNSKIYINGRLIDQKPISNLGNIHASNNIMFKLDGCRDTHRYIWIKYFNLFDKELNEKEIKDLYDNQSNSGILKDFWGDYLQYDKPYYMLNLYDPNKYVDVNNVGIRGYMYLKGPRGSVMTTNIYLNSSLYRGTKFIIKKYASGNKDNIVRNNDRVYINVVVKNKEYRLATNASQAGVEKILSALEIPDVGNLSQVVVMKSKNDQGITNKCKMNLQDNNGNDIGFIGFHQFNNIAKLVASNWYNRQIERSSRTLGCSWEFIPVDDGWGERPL

[3] = target: Lethal factor (Bacillus anthracis) (UniProt P15917); assay: Lethal factor protease inhibitors, Bacillus anthracis, multiplex microsphere cleavage assay, validation set (AID 588461); conditions: flow cytometry, at 10 µM, active compounds read high
Sequence of Lethal factor (Bacillus anthracis) (P15917 whole entry, looked up): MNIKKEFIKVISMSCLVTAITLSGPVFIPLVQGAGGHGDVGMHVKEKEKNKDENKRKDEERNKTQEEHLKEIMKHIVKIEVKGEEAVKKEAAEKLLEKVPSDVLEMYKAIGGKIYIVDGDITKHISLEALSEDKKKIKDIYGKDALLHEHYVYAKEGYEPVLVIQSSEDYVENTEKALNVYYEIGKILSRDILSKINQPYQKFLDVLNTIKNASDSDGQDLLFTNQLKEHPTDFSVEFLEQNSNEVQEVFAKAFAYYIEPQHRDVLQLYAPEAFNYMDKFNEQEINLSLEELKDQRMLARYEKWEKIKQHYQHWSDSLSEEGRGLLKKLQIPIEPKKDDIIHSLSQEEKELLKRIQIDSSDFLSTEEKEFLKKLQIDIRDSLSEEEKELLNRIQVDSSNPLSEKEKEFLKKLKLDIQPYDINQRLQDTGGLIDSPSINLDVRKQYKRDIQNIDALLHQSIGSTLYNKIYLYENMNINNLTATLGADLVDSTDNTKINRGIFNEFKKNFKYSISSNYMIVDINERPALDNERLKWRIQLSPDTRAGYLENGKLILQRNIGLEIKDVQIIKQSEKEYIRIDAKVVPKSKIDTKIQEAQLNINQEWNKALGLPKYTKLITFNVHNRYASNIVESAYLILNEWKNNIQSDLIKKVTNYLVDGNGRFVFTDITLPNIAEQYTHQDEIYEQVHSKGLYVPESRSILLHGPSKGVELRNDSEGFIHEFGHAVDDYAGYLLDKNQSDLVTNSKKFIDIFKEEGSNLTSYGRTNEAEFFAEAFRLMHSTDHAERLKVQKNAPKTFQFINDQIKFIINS

Measured: inhibition

CC(=O)c1cc2c(cc1NC(=O)c1ccco1)OCCO2
inactive: [1] -1.7% | [2] -1.3% | [3] -1.9%

COc1cc(CNc2ccc(C)c(C)c2)cc(OC)c1OC
inactive: [1] 1.8% | [2] 0.5% | [3] -8.9%

COc1c(C=O)c(CCN(C)C(=O)c2ccc(F)cc2)cc2c1OCO2
inactive: [1] 3% | [2] -1.5% | [3] -4.4%

CC1(CC(=O)Nc2ccccc2)NC(=S)N(c2ccccc2)N1 (configuration not stated)
inactive: [1] 3% | [2] 0% | [3] 5.1%

CC(C)NCC(O)COc1ccc(CCOCC2CC2)cc1 (configuration not stated)
inactive: [1] -0.9% | [2] -3.6% | [3] 1.3%

COC(=O)c1ccccc1NC(=O)NCc1ccccc1
inactive: [1] 2.7% | [2] 0.1% | [3] 0.8%

Cc1ncc([N+](=O)[O-])n1CC(C)O (configuration not stated)
inactive: [1] -0.2% | [2] 1.1% | [3] 0.3%

CCOc1ccc(OCCSc2nc3ccccc3[nH]2)cc1
inactive: [1] -6.7% | [2] -1.3% | [3] -1.8%

N=c1ccn(CC(=O)NC(N)=O)c2ccccc12
inactive: [1] 3.3% | [2] 1.6% | [3] 3.1%

Cc1cc(C(C)(C)C)c(O)c(C)c1CC1=NCCN1
inactive: [1] 0.7% | [2] -1.1% | [3] 3.7%

COc1cc2c(cc1O)CCN(C(=O)c1ccco1)C2C (configuration not stated)
inactive: [1] 4.3% | [2] 1% | [3] 2.3%

O=c1ccc2ccccc2o1
inactive: [1] -3% | [2] -1.4% | [3] -1.4%

Cc1cnc(N)c2c(=O)oc3ccccc3c12
inactive: [1] 1.3% | [2] 0.4% | [3] -4.6%

Nc1ccc2nc(Cc3ccccc3)[nH]c2c1
inactive: [1] -12.8% | [2] -5.2% | [3] -74.5%

O=C(/C=C/c1ccco1)Nc1ccccc1C(=O)O
inactive: [1] 0.9% | [2] -0.2% | [3] 1.7%

COc1cc2c(cc1OC)-c1cc(NC3CCCCCC3)nc(=O)n1CC2
inactive: [1] -2.3% | [2] -1.4% | [3] -7.4%

COCCOC(=O)c1c(C)oc2ccc(OCc3cc(C(=O)OC)oc3C)cc12
inactive: [1] -0.6% | [2] -0.8% | [3] 1.6%

COc1ccc(CNC(=O)c2c(O)c3cccc4c3n(c2=O)CCC4)cc1
inactive: [1] 4.9% | [2] -0.1% | [3] -5.7%

Nc1cccc2c1nnn2C1OC(CO)C(O)C(O)C1O (configuration not stated)
inactive: [1] 0.7% | [2] 0.1% | [3] 3.5%

COc1ccc(C(Cl)=C(c2ccc(OC)cc2)c2ccc(OC)cc2)cc1
inactive: [1] 1.5% | [2] -0.6% | [3] -1.1%

COC(=O)c1ccc(COc2ccc3c(C)c(C)c(=O)oc3c2C)o1
inactive: [1] 1.9% | [2] -0.8% | [3] 0.2%

Cc1ccc(N(CC2=NCCN2)c2cccc(O)c2)cc1
inactive: [1] -1.3% and 3.1% and -7.5% | [2] -1.3% and -1.2% and -1.7% | [3] -2.4% and -9.5% and -5.2%

COc1ccc(Cl)cc1C(=O)NCCc1ccc(S(=O)(=O)NC(=O)NC2CCCCC2)cc1
inactive: [1] -1.1% | [2] -1.6% | [3] -9.4%

C/C=C/Cn1c(SC)nc2c1c(=O)[nH]c(=O)n2C
inactive: [1] -2.2% | [2] 0.9% | [3] -3.1%

CN1[C@@H](CC(=O)c2ccccc2)CCC[C@H]1C[C@H](O)c1ccccc1
inactive: [1] 3.2% | [2] -1% | [3] -2.2%

CCc1cc2c3c(c(=O)oc2cc1O)CCCC3
inactive: [1] -1.1% | [2] 2.2% | [3] 4.1%

CN1CCc2c(n(CC(O)CN(CCO)CCO)c3ccccc23)C1=O (configuration not stated)
inactive: [1] -0.1% | [2] 0.2% | [3] -3.6%

O=C1CC[C@@H](CN(Cc2ccccc2)Cc2cn[nH]c2-c2cc3ccccc3o2)N1
inactive: [1] 3.7% | [2] 1.2% | [3] -0.2%

C[C@H]1O[C@H]1P(=O)(O)O
inactive: [1] -0.1% | [2] 1.1% | [3] -2%
